Reference: PubChem BioAssay (NCI)
The panel holds about 79,000 compounds, 15% with a hit somewhere; the sample as a whole holds those more often. Active and inactive are the calls of the source. Rule as the data show it: active = growth inhibition above about 70%; inactive = the rest.

Tests used:
[1] = NCI Yeast Anticancer Drug Screen. Data for the rad50 strain (AID 155);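 also: 0% = growth of vehicle-only cultures of the same strain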; settings: S. cerevisiae rad50 strain growth inhibition, hits give high values
Procedure, shortened: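 Yeast carrying a defined DNA repair defect were exposed to test compounds, and growth was compared with vehicle-treated controls to give percent inhibition.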

[2] = NCI Yeast Anticancer Drug Screen. Data for the mec2-1 strain (AID 157); settings: S. cerevisiae mec2-1 strain, hits give high values
Procedure, shortened: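 Each compound was tested on mec2-1 yeast, a strain altered in DNA damage repair or cell cycle control. Growth inhibition is reported relative to vehicle.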

[3] = NCI Yeast Anticancer Drug Screen. Data for the sgs1 mgt1 strain (AID 161);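 also: 0% = growth of cultures given vehicle only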; settings: S. cerevisiae sgs1 mgt1 strain, hits give high values
Procedure, shortened: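 Mutant yeast exposed to compound; growth scored against vehicle-only wells.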

[4] = NCI Yeast Anticancer Drug Screen. Data for the cln2 rad14 strain (AID 165);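 also: 0% = growth equal to vehicle treated cultures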; settings: S. cerevisiae cln2 rad14 strain, hits give high values
Procedure, shortened: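 Test compounds were added to cln2 rad14 yeast cultures; inhibition of growth was then determined by comparison with vehicle treatment.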

[5] = NCI Yeast Anticancer Drug Screen. Data for the bub3 strain (AID 167); settings: S. cerevisiae bub3 mutant strain, hits give high values
Procedure, shortened: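 Compounds were applied to a genetically altered yeast strain carrying a cell-cycle control defect. Growth inhibition was scored against vehicle-treated controls.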

[6] = NCI Yeast Anticancer Drug Screen. Data for the mlh1 rad18 strain (AID 175); settings: S. cerevisiae mlh1 rad18 strain growth inhibition, hits give high values
Procedure, shortened: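 Inhibition values reflect reduced growth of mutant yeast versus vehicle-treated controls following compound exposure; the mutations affect DNA damage repair.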

[7] = at 5.0 µM (retest, dose inferred, filed as 0.5)
[8] = at 50.0 µM (retest, dose inferred, filed as 5.0)

Measured: growth inhibition

CC1(C)S[C@@H]2[C@H](N3C(=O)c4ccccc4C3=O)CN2[C@H]1NC(=O)N[C@@H]1N2C[C@@H](N3C(=O)c4ccccc4C3=O)[C@H]2SC1(C)C
inactive: [1]; [7] 0% | [1]; [8] 18% | [1]; at 50.0 µM 39.6% | [2]; [7] -4% | [2]; [8] 43% | [2]; at 50.0 µM 63.8% | [3]; [7] -2% | [3]; [8] 20% | [3]; at 50.0 µM 43% | [4]; [7] -6% | [4]; [8] 44% | [4]; at 50.0 µM 23.2% | [5]; [7] 4% | [6]; [7] -2% | [6]; [8] 36%
active: [5]; [8] 93% | [5]; at 50.0 µM 92.8% | [6]; at 50.0 µM 70.8%

CC1=C(C(=O)OCCc2ccc([N+](=O)[O-])cc2)C(c2ccccc2[N+](=O)[O-])C(C(=O)OC(C)C)=C(C)N1 (stereo not given)
inactive: [1]; [7] 12% | [1]; at 50.0 µM 69.6% | [2]; [7] 13% | [3]; [7] 1% | [4]; [7] 0% | [4]; at 50.0 µM 68.4% | [5]; [7] 4% | [6]; [7] 10% | [6]; at 50.0 µM 68%
active: [1]; [8] 93% | [2]; [8] 94% | [2]; at 50.0 µM 74.3% | [3]; [8] 87% | [3]; at 50.0 µM 75.7% | [4]; [8] 80% | [5]; [8] 89% | [5]; at 50.0 µM 74.6% | [6]; [8] 94%

N#Cc1c2c(c(N=[N+]=[N-])n3c1nc1ccccc13)CCCC2
active: [1]; [8] 95% | [1]; at 50.0 µM 87.2% | [2]; [8] 98% | [2]; at 50.0 µM 92.3% | [3]; [8] 99% | [3]; at 50.0 µM 91.5% | [4]; [8] 97% | [4]; at 50.0 µM 90% | [5]; [8] 95% | [5]; at 50.0 µM 90.9% | [6]; [8] 98% | [6]; at 50.0 µM 89.7%
inactive: [1]; [7] 47% | [2]; [7] 36% | [3]; [7] 45% | [4]; [7] 28% | [5]; [7] 43% | [6]; [7] 50%

CCCCc1ccc2c(c1)Nc1cc3ccccc3cc1N2
inactive: [1]; [7] -3% | [1]; [8] 55% | [2]; [7] 1% | [2]; [8] 26% | [2]; at 50.0 µM 44.5% | [3]; [7] 0% | [3]; [8] 56% | [3]; at 50.0 µM 54.9% | [4]; [7] -13% | [4]; [8] 30% | [4]; at 50.0 µM 33.4% | [5]; [7] 6% | [6]; [7] 7% | [6]; [8] 59%
active: [1]; at 50.0 µM 86.3% | [5]; [8] 81% | [5]; at 50.0 µM 77.8% | [6]; at 50.0 µM 95%

CSc1cccc(N2C(=O)C=CC2=O)c1
active: [1]; at 50.0 µM 91.5% | [2]; at 50.0 µM 93.4% | [3]; [7] 100% | [3]; [8] 100% | [3]; at 50.0 µM 94% | [4]; [8] 100% | [4]; at 50.0 µM 91.5% | [5]; [7] 100% | [5]; [8] 100% | [5]; at 50.0 µM 92.7% | [6]; at 50.0 µM 92.5%
inactive: [1]; [7] 42% | [1]; [8] 52% | [2]; [7] 49% | [2]; [8] 48% | [4]; [7] 69% | [6]; [7] 34% | [6]; [8] 45%

CCCCCCCCCCCCOC(=O)C[n+]1cccc(C(N)=O)c1
active: [1]; [8] 99% | [1]; at 50.0 µM 99.8% | [2]; [8] 99% | [2]; at 50.0 µM 99.7% | [3]; [8] 81% | [3]; at 50.0 µM 99.8% | [4]; [8] 96% | [4]; at 50.0 µM 98.2% | [5]; [8] 99% | [5]; at 50.0 µM 99.6% | [6]; [8] 99% | [6]; at 50.0 µM 99.7%
inactive: [1]; [7] -1% | [2]; [7] -4% | [3]; [7] -3% | [4]; [7] -8% | [5]; [7] -6% | [6]; [7] -4%

O=S(=O)(Nc1ccc(NS(=O)(=O)c2ccccc2)c(N2N=N2)c1)c1ccccc1
inactive: [1]; [7] 1% | [1]; [8] 69% | [2]; [7] 2% | [2]; at 50.0 µM 66.2% | [3]; [7] 4% | [4]; [7] 0% | [4]; [8] 55% | [5]; [7] -2% | [5]; [8] 62% | [6]; [7] -2%
active: [1]; at 50.0 µM 86.3% | [2]; [8] 80% | [3]; [8] 76% | [3]; at 50.0 µM 88.9% | [4]; at 50.0 µM 79.1% | [5]; at 50.0 µM 75.4% | [6]; [8] 79% | [6]; at 50.0 µM 76.6%

CCCCCCCCCCCCOP(=O)(N1CC1(C)C)N1CC1(C)C (stereo not given)
inactive: [1]; [7] 4% | [1]; [8] 61% | [2]; [7] 2% | [2]; at 50.0 µM 58.1% | [3]; [7] 1% | [3]; [8] 67% | [4]; [7] 16% | [4]; at 50.0 µM 34.2% | [5]; [7] 24% | [6]; [7] 4%
active: [1]; at 50.0 µM 72.7% | [2]; [8] 71% | [3]; at 50.0 µM 82.8% | [4]; [8] 72% | [5]; [8] 97% | [5]; at 50.0 µM 87.3% | [6]; [8] 87% | [6]; at 50.0 µM 80.5%

C/C(CCn1[nH]c(=O)ccc1=O)=N\NS(=O)(=O)c1ccc(C)cc1
inactive: [1]; [7] -3% | [1]; [8] -3% | [1]; at 50.0 µM -4.05% | [2]; [7] 4% | [2]; [8] 15% | [2]; at 50.0 µM 4.6% | [3]; [7] 0% | [3]; [8] -11% | [3]; at 50.0 µM 12.6% | [4]; [7] 11% | [4]; [8] 29% | [4]; at 50.0 µM -6.7% | [5]; [7] -1% | [5]; [8] 6% | [5]; at 50.0 µM -5.15% | [6]; [7] -8% | [6]; [8] 11% | [6]; at 50.0 µM -10.3%

N#CSc1ccc2nc(NCO)sc2c1
active: [1]; [8] 97% | [1]; at 50.0 µM 98.9% | [2]; [8] 97% | [2]; at 50.0 µM 99.3% | [3]; [8] 98% | [3]; at 50.0 µM 99.3% | [4]; [8] 89% | [4]; at 50.0 µM 96% | [5]; [8] 97% | [5]; at 50.0 µM 95.4% | [6]; [8] 97% | [6]; at 50.0 µM 99.1%
inactive: [1]; [7] 22% | [2]; [7] 7% | [3]; [7] 18% | [4]; [7] -9% | [5]; [7] 12% | [6]; [7] 45%
